Experimental data: the supplement of paper PMC10849652
About 8,800 targets were measured; listed, in parts, are those with a hit and a random draw of the rest. About 0.5% of all pairs of compound and target were hits.

Assays:
Test in all cases: log2 fold change, soluble protein after heating vs DMSO (PISA); higher = thermal stabilisation; K562 lysate, 10 uM; active = over 0.2 and 3.5 SD of the protein, either way, in both replicates (recomputed)
[1] = compound: C1=CC=C(C=C1)[C@H](COC2=CC3=C(C=C2)NC(=O)N3)NC(=O)C4=CC=CN(C4=O)CC5=CC(=C(C=C5)F)F
In short: (§1)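 To prepare the extract, K562 pellets were dounce-homogenised in PBS pH 7.4 with 1 mM MgCl2, giving crude material at 1 mg/mL protein. This was treated with 10 μM compound for 30 min, then heated in aliquots for 3 min over 48°C-58°C before pooling and addition of NP-40 to 0.5% at 4°C. Centrifugation at 21,000xg for 90 min left soluble protein in the supernatant, which TMTpro 16plex LC-MS/MS quantified with equalised channel sums. Results are log-two fold changes in thermal stability compared with solvent controls, from duplicates.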

[2] = compound: CC1=C(SC2=C1C(=N[C@H](C3=NN=C(N32)C)CC(=O)N)C4=CC=C(C=C4)Cl)C
In short: as §1

[3] = compound: CC1=C2C(=CC=C1)N=C(N(C2=O)C3=CC=CC=C3C)CN4C=NC5=C(N=CN=C54)N
In short: as §1

[4] = compound: Cc1sc2c(c1C)C(c1ccc(Cl)cc1)=N[C@@H](CC(=O)OC(C)(C)C)c1nnc(C)n1-2
In short: as §1

[5] = compound: c1ccc([C@@H]2C[C@H]2NC2CCNCC2)cc1
In short: as §1

Measured: log2 fold change

HEATR3 (UniProt Q7Z4Q2)
inactive: [1] -0.101 | [2] 0.022 | [3] 0.008 | [4] -0.024 | [5] 0.028

KDM1A (UniProt O60341)
inactive: [1] 0.007 | [2] -0.004 | [3] 0.018 | [4] 0.009
active: [5] 0.817

HNRNPH2 (UniProt P55795)
inactive: [1] 0.036 | [2] -0.007 | [3] 0 | [4] 0.105 | [5] -0.011

IFNGR1 (UniProt P15260)
Chain of UniProt P15260 (P15260 whole entry, looked up): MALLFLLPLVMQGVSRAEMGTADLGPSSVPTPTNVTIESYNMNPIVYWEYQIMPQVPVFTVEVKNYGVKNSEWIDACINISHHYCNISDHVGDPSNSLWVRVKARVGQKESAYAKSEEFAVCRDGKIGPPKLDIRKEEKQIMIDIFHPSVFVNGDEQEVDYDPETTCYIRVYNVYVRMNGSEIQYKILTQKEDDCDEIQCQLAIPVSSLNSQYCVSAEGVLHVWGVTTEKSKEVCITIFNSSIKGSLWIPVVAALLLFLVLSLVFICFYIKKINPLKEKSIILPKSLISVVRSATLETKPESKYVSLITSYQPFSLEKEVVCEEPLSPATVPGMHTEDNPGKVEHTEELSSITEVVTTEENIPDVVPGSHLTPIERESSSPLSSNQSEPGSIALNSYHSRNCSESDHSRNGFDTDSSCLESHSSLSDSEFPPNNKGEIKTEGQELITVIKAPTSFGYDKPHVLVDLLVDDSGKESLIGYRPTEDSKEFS
inactive: [1] 0.094 | [2] 0.083 | [3] 0.142 | [4] -0.299 | [5] -0.479

KHDRBS1 (UniProt Q07666)
inactive: [1] -0.04 | [2] 0.027 | [3] 0 | [4] 0.058 | [5] 0.045

HDAC6 (UniProt Q9UBN7)
inactive: [1] 0.029 | [2] 0.036 | [3] -0.017 | [4] -0.007 | [5] 0.042

KCT2 (UniProt Q8NC54)
Chain of UniProt Q8NC54 (Q8NC54 whole entry, looked up): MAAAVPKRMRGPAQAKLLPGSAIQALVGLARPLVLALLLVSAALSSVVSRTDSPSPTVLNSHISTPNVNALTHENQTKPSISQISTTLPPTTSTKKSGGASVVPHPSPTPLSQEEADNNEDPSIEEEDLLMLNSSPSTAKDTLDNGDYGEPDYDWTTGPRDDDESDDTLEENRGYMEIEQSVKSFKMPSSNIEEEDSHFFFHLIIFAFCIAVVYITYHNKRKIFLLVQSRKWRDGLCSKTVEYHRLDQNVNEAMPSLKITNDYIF
inactive: [1] 0.069 | [2] -0.008 | [3] -0.05 | [4] -0.033 | [5] -0.173

HIST2H2BC (UniProt Q6DN03)
Chain of UniProt Q6DN03 (Q6DN03 whole entry, looked up): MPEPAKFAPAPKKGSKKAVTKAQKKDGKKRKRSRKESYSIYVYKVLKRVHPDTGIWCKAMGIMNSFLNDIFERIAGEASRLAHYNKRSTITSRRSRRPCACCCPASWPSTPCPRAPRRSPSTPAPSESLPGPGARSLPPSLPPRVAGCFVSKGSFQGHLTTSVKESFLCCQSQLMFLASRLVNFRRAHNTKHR
inactive: [1] -0.03 | [2] 0.065 | [3] 0.014 | [4] 0.003 | [5] 0.165

GSK3B isoform 2 (UniProt P49841)
inactive: [1] 0.036 | [2] -0.003 | [3] -0.042 | [4] 0.029 | [5] -0.074

HDGFL2 isoform 2 (UniProt Q7Z4V5)
inactive: [1] 0.051 | [2] -0.014 | [3] 0.01 | [4] -0.076 | [5] -0.212

GMIP (UniProt Q9P107)
inactive: [1] 0.023 | [2] -0.04 | [3] -0.04 | [4] -0.018 | [5] 0.054

GRK2 (UniProt P25098)
inactive: [1] -0.05 | [2] 0.009 | [3] 0.03 | [4] 0.007 | [5] -0.008

GUSB (UniProt P08236)
inactive: [1] 0.035 | [2] 0.022 | [3] 0.016 | [4] -0.051 | [5] -0.313

IFITM3 (UniProt Q01628)
Chain of UniProt Q01628 (Q01628 whole entry, looked up): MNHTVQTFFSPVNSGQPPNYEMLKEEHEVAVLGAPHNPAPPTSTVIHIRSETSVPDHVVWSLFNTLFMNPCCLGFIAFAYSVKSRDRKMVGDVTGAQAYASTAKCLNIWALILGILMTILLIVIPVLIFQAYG
inactive: [1] -0.011 | [2] -0.078 | [3] -0.118 | [4] -0.088 | [5] 0.026

INPPL1 (UniProt O15357)
Chain of UniProt O15357 (O15357 whole entry, looked up): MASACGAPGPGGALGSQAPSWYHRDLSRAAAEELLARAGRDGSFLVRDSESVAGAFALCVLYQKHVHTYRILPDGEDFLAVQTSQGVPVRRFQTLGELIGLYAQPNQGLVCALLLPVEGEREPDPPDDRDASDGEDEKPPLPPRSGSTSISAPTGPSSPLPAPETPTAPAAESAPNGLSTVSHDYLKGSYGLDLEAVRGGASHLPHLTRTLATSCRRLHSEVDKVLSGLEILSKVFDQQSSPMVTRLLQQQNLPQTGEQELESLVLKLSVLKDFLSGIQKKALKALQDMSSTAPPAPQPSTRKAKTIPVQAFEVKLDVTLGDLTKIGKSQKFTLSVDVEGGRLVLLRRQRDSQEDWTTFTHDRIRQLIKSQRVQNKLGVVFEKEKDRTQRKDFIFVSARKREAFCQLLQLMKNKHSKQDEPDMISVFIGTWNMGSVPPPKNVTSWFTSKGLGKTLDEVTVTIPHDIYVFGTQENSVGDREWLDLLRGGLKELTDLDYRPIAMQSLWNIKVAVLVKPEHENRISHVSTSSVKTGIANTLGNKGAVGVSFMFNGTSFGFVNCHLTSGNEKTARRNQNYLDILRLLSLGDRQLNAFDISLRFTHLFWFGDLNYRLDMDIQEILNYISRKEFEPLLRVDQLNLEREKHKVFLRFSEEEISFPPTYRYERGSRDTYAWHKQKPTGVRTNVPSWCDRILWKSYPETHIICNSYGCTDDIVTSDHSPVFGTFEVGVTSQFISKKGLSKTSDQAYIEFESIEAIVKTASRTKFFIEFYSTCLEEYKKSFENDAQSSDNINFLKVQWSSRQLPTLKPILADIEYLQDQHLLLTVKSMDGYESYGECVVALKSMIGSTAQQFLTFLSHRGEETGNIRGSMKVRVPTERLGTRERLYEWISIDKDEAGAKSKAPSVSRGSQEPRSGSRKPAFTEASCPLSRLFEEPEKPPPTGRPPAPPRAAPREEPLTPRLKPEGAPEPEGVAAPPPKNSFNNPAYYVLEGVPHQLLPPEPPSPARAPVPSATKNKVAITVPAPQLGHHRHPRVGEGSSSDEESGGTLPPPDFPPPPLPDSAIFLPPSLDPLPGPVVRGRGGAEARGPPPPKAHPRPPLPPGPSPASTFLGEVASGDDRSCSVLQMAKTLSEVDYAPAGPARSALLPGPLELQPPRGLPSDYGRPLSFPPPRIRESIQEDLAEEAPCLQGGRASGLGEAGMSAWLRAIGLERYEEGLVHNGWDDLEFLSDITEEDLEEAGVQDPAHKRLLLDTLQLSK
inactive: [1] 0.014 | [2] 0.029 | [3] -0.021 | [4] 0.012 | [5] 0.021

HNRNPL (UniProt P14866)
inactive: [1] -0.01 | [2] -0.024 | [3] 0.04 | [4] 0.039 | [5] 0.071

HMGN4 (UniProt O00479)
inactive: [1] -0.137 | [2] -0.395 | [3] -0.186 | [4] 0.297 | [5] 0.513

HADH isoform 2 (UniProt Q16836)
inactive: [1] 0.012 | [2] 0.004 | [3] -0.047 | [4] 0.013 | [5] 0.086

HSD17B12 (UniProt Q53GQ0)
inactive: [1] -0.127 | [2] -0.006 | [3] 0.059 | [4] 0.031 | [5] -0.108

IRAK4 (UniProt Q9NWZ3)
inactive: [1] -0.02 | [2] -0.014 | [3] 0.022 | [4] -0.08 | [5] -0.024

GMPS (UniProt P49915)
inactive: [1] -0.014 | [2] -0.001 | [3] 0.02 | [4] 0.019 | [5] 0.088

HSPA8 (UniProt P11142)
inactive: [1] 0.002 | [2] -0.014 | [3] -0.004 | [4] -0.004 | [5] 0.006

HMGA1 (UniProt P17096)
Chain of UniProt P17096 (P17096 whole entry, looked up): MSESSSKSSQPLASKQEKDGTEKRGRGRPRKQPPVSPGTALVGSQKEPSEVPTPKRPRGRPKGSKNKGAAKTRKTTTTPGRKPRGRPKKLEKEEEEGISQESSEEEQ
inactive: [1] 0.009 | [2] 0.024 | [3] 0.011 | [4] -0.031 | [5] -0.135

HTT (UniProt P42858)
inactive: [1] 0.039 | [2] -0.088 | [3] 0.064 | [4] 0.066 | [5] -0.054

HDAC3 (UniProt O15379)
inactive: [1] -0.035 | [2] 0.009 | [3] 0.006 | [4] 0.044 | [5] 0.014

GLB1 (UniProt P16278)
Chain of UniProt P16278 (P16278 whole entry, looked up): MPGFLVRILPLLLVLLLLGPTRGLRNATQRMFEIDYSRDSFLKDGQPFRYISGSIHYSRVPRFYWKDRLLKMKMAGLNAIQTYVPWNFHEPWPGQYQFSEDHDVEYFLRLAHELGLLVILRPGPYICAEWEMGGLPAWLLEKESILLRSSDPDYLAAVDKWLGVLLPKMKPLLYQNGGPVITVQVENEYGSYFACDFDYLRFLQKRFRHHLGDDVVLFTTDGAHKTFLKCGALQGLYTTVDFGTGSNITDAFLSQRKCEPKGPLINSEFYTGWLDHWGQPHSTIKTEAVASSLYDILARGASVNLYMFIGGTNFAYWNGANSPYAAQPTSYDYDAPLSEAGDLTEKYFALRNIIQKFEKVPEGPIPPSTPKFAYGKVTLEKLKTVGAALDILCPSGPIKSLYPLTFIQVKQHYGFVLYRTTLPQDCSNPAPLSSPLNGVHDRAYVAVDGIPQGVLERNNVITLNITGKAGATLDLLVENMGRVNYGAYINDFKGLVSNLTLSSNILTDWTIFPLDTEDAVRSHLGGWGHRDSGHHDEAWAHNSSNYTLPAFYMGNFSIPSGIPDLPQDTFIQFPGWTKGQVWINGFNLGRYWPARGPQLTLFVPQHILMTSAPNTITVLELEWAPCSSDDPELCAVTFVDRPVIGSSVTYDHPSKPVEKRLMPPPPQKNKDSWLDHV
inactive: [1] 0.02 | [2] 0.033 | [3] 0.046 | [4] 0.016 | [5] -0.019

HNRNPUL1 (UniProt Q9BUJ2)
inactive: [1] 0.043 | [2] -0.022 | [3] -0.028 | [4] -0.003 | [5] -0.006

HARS (UniProt P12081)
inactive: [1] 0.025 | [2] 0.006 | [3] 0.001 | [4] 0.008 | [5] 0.002

GSK3A (UniProt P49840)
inactive: [1] -0.041 | [2] 0.03 | [3] -0.059 | [4] 0.036 | [5] -0.044

HSP90AA4P (UniProt Q58FG1)
inactive: [1] 0.012 | [2] 0.1 | [3] -0.008 | [4] -0.101 | [5] -0.308

KEAP1 (UniProt Q14145)
inactive: [1] 0.029 | [2] 0.016 | [3] 0.014 | [4] -0.018 | [5] -0.02

HSPA8 (UniProt E9PK54)
inactive: [1] 0.065 | [2] -0.031 | [3] -0.031 | [4] -0.046 | [5] -0.125

HK2 (UniProt P52789)
Chain of UniProt P52789 (P52789 whole entry, looked up): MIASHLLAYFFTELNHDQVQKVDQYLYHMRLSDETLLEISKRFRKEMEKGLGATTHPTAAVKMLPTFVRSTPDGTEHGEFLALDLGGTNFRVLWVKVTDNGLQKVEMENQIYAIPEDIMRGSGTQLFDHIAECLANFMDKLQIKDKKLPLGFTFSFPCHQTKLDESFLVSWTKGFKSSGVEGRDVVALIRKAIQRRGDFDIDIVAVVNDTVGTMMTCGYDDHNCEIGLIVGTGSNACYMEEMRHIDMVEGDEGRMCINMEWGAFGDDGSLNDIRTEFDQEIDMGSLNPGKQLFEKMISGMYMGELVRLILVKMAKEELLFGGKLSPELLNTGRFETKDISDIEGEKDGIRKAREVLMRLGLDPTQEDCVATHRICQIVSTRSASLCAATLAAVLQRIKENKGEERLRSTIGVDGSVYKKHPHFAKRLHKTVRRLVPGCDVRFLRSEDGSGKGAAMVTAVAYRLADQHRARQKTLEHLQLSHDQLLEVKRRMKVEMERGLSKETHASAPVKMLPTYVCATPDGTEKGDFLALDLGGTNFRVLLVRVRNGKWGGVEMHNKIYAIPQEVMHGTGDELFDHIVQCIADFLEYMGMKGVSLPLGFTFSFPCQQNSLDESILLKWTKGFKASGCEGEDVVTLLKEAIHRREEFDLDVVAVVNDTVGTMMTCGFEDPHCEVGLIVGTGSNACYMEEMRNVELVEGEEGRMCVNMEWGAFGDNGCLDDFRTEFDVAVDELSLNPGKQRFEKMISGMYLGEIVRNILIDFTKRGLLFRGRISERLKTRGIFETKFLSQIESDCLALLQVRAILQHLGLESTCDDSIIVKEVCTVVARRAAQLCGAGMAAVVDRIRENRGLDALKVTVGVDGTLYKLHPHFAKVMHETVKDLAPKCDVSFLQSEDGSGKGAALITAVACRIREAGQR
inactive: [1] -0.021 | [2] -0.016 | [3] 0.043 | [4] 0.019 | [5] 0.063

HAUS5 (UniProt O94927)
inactive: [1] 0.043 | [2] 0.02 | [3] 0.003 | [4] -0.055 | [5] 0.089

HMGCL (UniProt P35914)
Chain of UniProt P35914 (P35914 whole entry, looked up): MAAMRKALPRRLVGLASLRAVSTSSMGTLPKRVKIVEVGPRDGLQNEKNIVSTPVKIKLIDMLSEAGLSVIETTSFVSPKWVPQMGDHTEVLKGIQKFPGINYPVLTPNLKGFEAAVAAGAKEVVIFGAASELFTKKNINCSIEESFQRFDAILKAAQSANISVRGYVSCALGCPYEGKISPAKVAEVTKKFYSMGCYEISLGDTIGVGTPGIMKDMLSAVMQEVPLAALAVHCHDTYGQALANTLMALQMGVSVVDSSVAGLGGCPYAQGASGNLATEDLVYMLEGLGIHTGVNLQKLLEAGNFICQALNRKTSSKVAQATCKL
inactive: [1] 0.057 | [2] -0.017 | [3] 0.058 | [4] 0.046 | [5] 0.006

ISOC2 (UniProt Q96AB3)
inactive: [1] -0.014 | [2] 0.035 | [3] 0.085 | [4] 0.03 | [5] -0.031

HAUS8 (UniProt Q9BT25)
inactive: [1] 0.016 | [2] -0.029 | [3] 0 | [4] 0.009 | [5] 0

HK1 isoform 2 (UniProt P19367)
inactive: [1] -0.017 | [2] 0.017 | [3] -0.002 | [4] 0.016 | [5] 0.016

KDM5B isoform 2 (UniProt Q9UGL1)
inactive: [1] -0.07 | [2] 0.117 | [3] 0.018 | [4] 0.07 | [5] -0.229

ILK (UniProt Q13418)
inactive: [1] -0.009 | [2] -0.019 | [3] 0.004 | [4] 0.027 | [5] -0.002

IMMT (UniProt Q16891)
inactive: [1] -0.089 | [2] 0.016 | [3] 0.017 | [4] 0.022 | [5] 0.038

HNRNPM (UniProt P52272)
inactive: [1] -0.099 | [2] 0.034 | [3] 0.041 | [4] -0.025 | [5] 0.014

IRF2BP1 (UniProt Q8IU81)
Chain of UniProt Q8IU81 (Q8IU81 whole entry, looked up): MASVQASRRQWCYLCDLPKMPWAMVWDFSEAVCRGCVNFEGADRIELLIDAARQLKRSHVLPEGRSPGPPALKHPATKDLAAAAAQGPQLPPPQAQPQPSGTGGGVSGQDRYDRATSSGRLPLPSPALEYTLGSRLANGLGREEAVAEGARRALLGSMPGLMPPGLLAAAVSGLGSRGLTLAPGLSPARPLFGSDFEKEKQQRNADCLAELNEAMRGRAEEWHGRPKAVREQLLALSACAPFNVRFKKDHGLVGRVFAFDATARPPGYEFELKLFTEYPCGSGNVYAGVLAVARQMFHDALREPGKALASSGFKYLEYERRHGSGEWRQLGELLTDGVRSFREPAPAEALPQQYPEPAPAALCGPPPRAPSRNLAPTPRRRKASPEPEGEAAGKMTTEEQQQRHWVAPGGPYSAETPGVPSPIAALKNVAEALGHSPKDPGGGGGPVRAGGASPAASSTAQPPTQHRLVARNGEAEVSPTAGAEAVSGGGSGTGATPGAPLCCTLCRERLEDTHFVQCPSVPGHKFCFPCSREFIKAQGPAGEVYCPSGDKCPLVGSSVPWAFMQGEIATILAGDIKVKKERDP
inactive: [1] -0.048 | [2] -0.013 | [3] -0.043 | [4] 0.017 | [5] -0.045

INTS8 (UniProt Q75QN2)
inactive: [1] 0.021 | [2] -0.085 | [3] -0.002 | [4] 0.023 | [5] 0.081

KDM5C (UniProt P41229)
inactive: [1] -0.01 | [2] 0 | [3] 0.008 | [4] -0.01 | [5] 0.032

HSPA14 (UniProt Q0VDF9)
inactive: [1] 0 | [2] 0.011 | [3] -0.004 | [4] 0.025 | [5] 0.017

GOLGA6B (UniProt A6NDN3)
inactive: [1] -0.041 | [2] 0.006 | [3] 0.009 | [4] -0.123 | [5] 0.012

ITM2B (UniProt Q9Y287)
active: [3] 0.43
inactive: [1] -0.019 | [2] -0.032 | [4] 0.058 | [5] -0.027

HERC2 (UniProt O95714)
inactive: [1] 0.005 | [2] -0.07 | [3] -0.011 | [4] 0.018 | [5] -0.037

GSTM2 (UniProt P28161)
inactive: [1] -0.007 | [2] 0.03 | [3] -0.048 | [4] -0.037 | [5] 0.051

IL18R1 (UniProt Q13478)
inactive: [2] -0.103 | [3] 0.119 | [4] -0.094 | [5] 0.052
active: [1] -0.612

GTF2H1 (UniProt P32780)
inactive: [1] 0.006 | [2] -0.035 | [3] 0.089 | [4] 0.025 | [5] 0.006

ITPKA (UniProt P23677)
inactive: [1] -0.022 | [2] 0.006 | [3] -0.017 | [4] -0.012 | [5] -0.013
